Data published in PubChem BioAssay (NCATS).
Values without a mark were called inactive. Records with an inconclusive call do not appear. Entries that show only a call come without a potency. Active and inactive are the calls of the source. Unless noted, calls follow the shape of the dose curve; as a rule, active = well fitted curve in the direction sought with a large enough effect; inconclusive = small, poorly fitted or top-dose-only effect, or another doubt; inactive = no such curve, though single readings can be large; an effect the other way counts as inactive or inconclusive.

Tests used:
[1] = NCATS anti-infectives library activity on HEK293 viability as a counter-qHTS vs the C. elegans viability qHTS (AID 1745854);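 also: HEK293 cells exposed to compounds for 24 hr before the viability read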
How it was run: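 Cytotoxicity in human HEK293 cells is measured by ATP-dependent CellTiter-Glo luminescence following a 24 hr incubation with titrated library compounds at 37C. Top final concentration is 41.7 uM.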

[2] = Confirmation and Secondary Assay for Modulators of Hemoglobin Beta Chain Splicing at IVS2 705 locus (AID 930);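 also: HeLa cells stably expressing the EGFP-705 splicing reporter; GFP fluorescence per well restored by corrected splicing of the IVS2-705 intron in EGFP; series mostly up to about 46 µM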
How it was run: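 HeLa cells stably carrying EGFP interrupted by mutant beta-globin intron 2 (IVS2-705) treated 2 days at 37C with compound; 500 nM antisense PNA as control. Correct splicing read as total peak GFP intensity per well by laser-scanning cytometry.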

[3] = qHTS assay for small molecule agonists of the antioxidant response element (ARE) signaling pathway measured by Nrf2-dependant transcriptional activity (AID 720636; active = well fitted curve in the direction sought with a large enough effect in the repeat runs; an effect the other way counts as inactive or inconclusive)
How it was run: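 ARE-luc HepG2 cells carrying an Nrf2-responsive luciferase reporter, in medium with 1% dialyzed FBS, exposed to compound for 16 hr at 37 C, 5% CO2. Luminescence read 30 min after ONE-Glo addition.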

[4] = biological target: Cytochrome P450 2C19 (Homo sapiens) (UniProt P33261); test: qHTS Assay for Inhibitors and Substrates of Cytochrome P450 2C19 (AID 899); also: nearly all actives have a fitted effect of over 60% in size; also: potency is read from the fitted curve at half-maximal effect
How it was run: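 NADPH-dependent conversion of Luciferin-H EGE (10uM, at KM) by 5nM enzyme in 50mM KPO4, 60 min at 37C following 10 min compound preincubation. Stopped with luciferin detection buffer; luminescence read after 20 min.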

[5] = biological target: Cytochrome P450 2D6 (Homo sapiens) (UniProt P10635); test: qHTS Assay for Inhibitors and Substrates of Cytochrome P450 2D6 (AID 891);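 also: luciferin methyl ether substrate demethylated by CYP2D6 with NADPH regeneration; nearly all actives have a fitted effect of over 60% in size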
How it was run: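 Human CYP2D6 (5 nM) with 30 uM Luciferin-ME EGE (at Km) in 100 mM KPO4, compound preincubated 10 min, then NADPH regeneration system for 60 min at room temperature. Luciferin read by luminescence; normalized to 1.43 uM quinidine.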

[6] = biological target: Pyruvate kinase PKM (Homo sapiens) (UniProt P14618); test: qHTS Assay for Inhibitors of Human Muscle Pyruvate Kinase (AID 958); settings: purified human PKM enzyme activity
How it was run: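 Screening used highly purified human pyruvate kinase M2 under submaximal activity, with PEP at its Km and ADP below Km. After an hour at room temperature, ATP was read by luciferase luminescence.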

[7] = biological target: Rap guanine nucleotide exchange factor 3 (Homo sapiens) (UniProt O95398); test: Confirmatory qHTS for antagonist of cAMP-regulated guanine nucleotide exchange factor 3 (EPAC1) (AID 1645880); also: nearly all actives have a fitted effect of over 55% in size
How it was run: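 Nucleotide exchange uses 100 nM EPAC1, 250 nM RAP1B-BODIPY-GDP and 50 uM GDP, with compounds in a concentration-titration series. After 5 min at room temperature, fluorescence (480 nm ex/540 nm em) is read every 5 min for 30 min. Data are normalized to control ATA and DMSO.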

[8] = biological target: Rap guanine nucleotide exchange factor 3 (Homo sapiens) (UniProt O95398); test: Confirmatory qHTS for agonist of cAMP-regulated guanine nucleotide exchange factor 3 (EPAC1) (AID 1645881);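 also: EPAC1 catalysed release of BODIPY-GDP from Rap1B seen as fluorescence loss; nearly all actives have a fitted effect of over 75% in size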
[9] = biological target: Rap guanine nucleotide exchange factor 4 (Homo sapiens) (UniProt Q8WZA2); test: Confirmatory qHTS for agonist of cAMP-regulated guanine nucleotide exchange factor 4 (EPAC2) (AID 1645884);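 also: nucleotide exchange releases bodipy-GDP from Rap1 and this lowers its fluorescence; nearly all actives have a fitted effect of over 65% in size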
[10] = biological target: Rap guanine nucleotide exchange factor 4 (Homo sapiens) (UniProt Q8WZA2); test: Confirmatory qHTS for antagonist of cAMP-regulated guanine nucleotide exchange factor 4 (EPAC2) (AID 1645885); also: nearly all actives have a fitted effect of over 25% in size
[11] = biological target: Rap guanine nucleotide exchange factor 3 (Homo sapiens) (UniProt O95398); test: Counterscreen qHTS for antagonist of cAMP-regulated guanine nucleotide exchange factor 3 (EPAC1) (AID 1645888);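 also: fluorescence loss as bound BODIPY-GDP is released from Rap1B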
How it was run: (§1)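 Measured: fluorescence of BODIPY-GDP bound to Rap1B, which falls as exchange proceeds. Conditions include 50 uM competing GDP, 5 and 30 min reads, and a later cAMP challenge for antagonist detection.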

[12] = biological target: Rap guanine nucleotide exchange factor 3 (Homo sapiens) (UniProt O95398); test: Counterscreen qHTS for agonist of cAMP-regulated guanine nucleotide exchange factor 3 (EPAC1) (AID 1645889); also: nearly all actives have a fitted effect of over 40% in size
How it was run: as §1

[13] = biological target: Pyruvate kinase (Leishmania mexicana) (UniProt Q27686); test: qHTS Validation Assay for Activators of Leishmania Mexicana Pyruvate Kinase (AID 959)
How it was run: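 Eight-point qHTS titrations in triplicate, data normalized to DMSO neutral control. Reaction: 0.2 nM LmPYK E451W mutant, 0.5 mM PEP, 0.1 mM ADP, 7 mM MgCl2, pH 7.2, one hour at room temperature; luminescent ATP detection.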

[14] = qHTS Assay for Identification of Small Molecule Antagonists for Thrombopoietin (TPO) Signaling Pathway (AID 918); settings: TPO-dependent cell signaling reporter, antagonist mode; also: potency is read from the fitted curve at half-maximal effect; nearly all actives have a fitted effect of over 60% in size
How it was run: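 First, Ba/F3 reporter cells expressing human TPO receptor were held overnight without IL-3. Next, compound and 26 pM TPO were added. After 24 hrs incubation at 37 C, luciferase luminescence under the Glycoprotein IIb promoter was recorded.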

Sequence of Rap guanine nucleotide exchange factor 4 (Homo sapiens) (Q8WZA2 whole entry, looked up): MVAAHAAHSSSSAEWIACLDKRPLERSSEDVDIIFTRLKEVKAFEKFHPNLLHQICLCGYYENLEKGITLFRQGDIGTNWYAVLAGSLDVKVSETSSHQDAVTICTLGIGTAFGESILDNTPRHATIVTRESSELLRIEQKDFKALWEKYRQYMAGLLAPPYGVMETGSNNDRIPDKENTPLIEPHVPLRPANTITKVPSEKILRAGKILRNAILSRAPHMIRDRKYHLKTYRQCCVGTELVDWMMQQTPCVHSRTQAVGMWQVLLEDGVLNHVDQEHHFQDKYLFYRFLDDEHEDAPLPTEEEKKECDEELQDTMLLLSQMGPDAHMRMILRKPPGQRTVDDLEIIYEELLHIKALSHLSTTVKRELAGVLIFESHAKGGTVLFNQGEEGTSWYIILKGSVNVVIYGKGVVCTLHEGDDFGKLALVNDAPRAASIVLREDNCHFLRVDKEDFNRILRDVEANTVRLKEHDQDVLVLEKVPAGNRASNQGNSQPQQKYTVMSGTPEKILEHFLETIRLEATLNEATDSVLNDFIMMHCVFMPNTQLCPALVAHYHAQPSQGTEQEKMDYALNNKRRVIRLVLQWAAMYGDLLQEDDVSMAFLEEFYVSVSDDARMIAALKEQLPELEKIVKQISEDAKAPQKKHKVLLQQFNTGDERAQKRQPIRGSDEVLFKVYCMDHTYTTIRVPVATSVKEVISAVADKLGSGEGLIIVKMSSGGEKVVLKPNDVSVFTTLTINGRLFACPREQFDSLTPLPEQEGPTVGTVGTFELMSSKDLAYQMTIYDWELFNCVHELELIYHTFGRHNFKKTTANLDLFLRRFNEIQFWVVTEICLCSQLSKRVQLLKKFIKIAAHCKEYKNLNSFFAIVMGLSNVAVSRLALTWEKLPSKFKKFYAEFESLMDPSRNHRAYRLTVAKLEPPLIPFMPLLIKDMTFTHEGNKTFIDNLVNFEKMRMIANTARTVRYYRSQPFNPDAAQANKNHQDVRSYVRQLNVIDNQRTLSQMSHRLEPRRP
Sequence of Rap guanine nucleotide exchange factor 3 (Homo sapiens) (O95398 whole entry, looked up): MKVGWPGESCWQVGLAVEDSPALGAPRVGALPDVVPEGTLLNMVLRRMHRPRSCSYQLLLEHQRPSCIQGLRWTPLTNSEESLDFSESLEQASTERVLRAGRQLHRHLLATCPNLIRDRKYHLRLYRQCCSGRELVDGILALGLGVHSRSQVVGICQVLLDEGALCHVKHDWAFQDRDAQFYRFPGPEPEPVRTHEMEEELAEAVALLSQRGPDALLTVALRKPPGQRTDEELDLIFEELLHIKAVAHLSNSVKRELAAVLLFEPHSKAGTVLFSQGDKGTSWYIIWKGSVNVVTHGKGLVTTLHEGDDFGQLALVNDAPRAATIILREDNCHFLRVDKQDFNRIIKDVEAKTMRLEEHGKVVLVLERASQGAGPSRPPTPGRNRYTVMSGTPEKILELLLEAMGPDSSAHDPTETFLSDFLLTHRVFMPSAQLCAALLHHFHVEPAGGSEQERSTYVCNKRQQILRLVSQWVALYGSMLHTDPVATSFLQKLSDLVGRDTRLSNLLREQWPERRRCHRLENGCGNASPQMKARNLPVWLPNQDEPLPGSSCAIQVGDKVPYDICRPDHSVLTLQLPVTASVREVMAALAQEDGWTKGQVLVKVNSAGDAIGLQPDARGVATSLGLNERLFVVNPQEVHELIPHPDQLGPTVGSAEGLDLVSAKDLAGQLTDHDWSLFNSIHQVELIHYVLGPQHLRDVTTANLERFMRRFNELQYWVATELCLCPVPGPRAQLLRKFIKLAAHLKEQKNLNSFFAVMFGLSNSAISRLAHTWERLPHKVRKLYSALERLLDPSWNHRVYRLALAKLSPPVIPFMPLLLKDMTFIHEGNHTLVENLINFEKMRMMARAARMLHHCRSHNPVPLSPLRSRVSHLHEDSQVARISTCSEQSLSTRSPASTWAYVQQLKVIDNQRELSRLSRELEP
Sequence of Cytochrome P450 2C19 (Homo sapiens) (P33261 whole entry, looked up): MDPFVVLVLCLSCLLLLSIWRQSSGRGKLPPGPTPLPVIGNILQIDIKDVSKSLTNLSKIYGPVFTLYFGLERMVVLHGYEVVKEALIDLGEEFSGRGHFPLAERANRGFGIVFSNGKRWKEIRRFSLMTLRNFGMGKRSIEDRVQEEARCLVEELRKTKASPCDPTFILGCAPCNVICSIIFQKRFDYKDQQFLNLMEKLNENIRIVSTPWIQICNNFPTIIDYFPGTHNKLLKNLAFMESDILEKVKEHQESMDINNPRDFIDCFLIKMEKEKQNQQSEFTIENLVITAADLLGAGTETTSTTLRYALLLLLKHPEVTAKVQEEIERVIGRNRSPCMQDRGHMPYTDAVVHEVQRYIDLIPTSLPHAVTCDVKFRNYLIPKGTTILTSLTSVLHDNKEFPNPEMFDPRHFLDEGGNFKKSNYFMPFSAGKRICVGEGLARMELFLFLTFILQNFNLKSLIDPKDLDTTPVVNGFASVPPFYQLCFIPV
Sequence of Pyruvate kinase PKM (Homo sapiens) (P14618 whole entry, looked up): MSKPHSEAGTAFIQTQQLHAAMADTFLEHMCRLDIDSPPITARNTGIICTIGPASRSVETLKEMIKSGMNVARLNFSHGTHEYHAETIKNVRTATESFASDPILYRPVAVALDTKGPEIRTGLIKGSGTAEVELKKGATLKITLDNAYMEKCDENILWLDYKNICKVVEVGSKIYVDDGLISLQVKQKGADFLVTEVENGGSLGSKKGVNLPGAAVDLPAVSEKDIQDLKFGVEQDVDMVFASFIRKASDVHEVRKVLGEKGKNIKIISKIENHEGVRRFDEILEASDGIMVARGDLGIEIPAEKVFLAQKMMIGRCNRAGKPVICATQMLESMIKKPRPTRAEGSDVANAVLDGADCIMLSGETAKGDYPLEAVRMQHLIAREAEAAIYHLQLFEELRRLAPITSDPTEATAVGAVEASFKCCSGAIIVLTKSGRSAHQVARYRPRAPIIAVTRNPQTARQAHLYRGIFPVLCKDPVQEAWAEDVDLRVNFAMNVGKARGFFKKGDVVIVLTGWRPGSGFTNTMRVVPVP
Sequence of Cytochrome P450 2D6 (Homo sapiens) (P10635 whole entry, looked up): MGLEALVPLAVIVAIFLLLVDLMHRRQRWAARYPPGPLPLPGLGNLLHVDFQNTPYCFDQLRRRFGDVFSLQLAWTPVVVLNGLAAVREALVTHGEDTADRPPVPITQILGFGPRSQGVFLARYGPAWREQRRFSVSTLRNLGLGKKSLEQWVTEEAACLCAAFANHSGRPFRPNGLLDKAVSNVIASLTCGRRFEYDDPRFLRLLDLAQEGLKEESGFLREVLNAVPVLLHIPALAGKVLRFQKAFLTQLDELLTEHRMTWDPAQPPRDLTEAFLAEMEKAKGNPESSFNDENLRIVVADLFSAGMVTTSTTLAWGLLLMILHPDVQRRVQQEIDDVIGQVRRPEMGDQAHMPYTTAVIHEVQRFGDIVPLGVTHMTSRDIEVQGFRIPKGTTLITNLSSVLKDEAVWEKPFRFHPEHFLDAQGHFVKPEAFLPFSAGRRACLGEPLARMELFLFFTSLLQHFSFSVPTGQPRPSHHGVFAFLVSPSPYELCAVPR
Sequence of Pyruvate kinase (Leishmania mexicana) (Q27686 2-499 E452W): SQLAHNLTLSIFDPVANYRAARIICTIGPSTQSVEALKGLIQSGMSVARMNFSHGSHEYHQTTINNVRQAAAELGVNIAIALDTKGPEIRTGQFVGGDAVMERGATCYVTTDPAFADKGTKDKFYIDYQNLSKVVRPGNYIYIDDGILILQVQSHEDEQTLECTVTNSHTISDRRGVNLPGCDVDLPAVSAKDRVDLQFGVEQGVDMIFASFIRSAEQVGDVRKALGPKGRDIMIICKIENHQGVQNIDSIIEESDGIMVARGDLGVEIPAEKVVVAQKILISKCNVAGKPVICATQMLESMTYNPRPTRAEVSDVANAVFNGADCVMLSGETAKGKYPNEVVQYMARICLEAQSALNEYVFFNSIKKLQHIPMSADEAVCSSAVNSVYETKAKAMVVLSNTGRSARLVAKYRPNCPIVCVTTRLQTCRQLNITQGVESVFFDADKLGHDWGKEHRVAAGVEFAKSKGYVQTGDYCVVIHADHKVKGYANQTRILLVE

CN(C)Cc1ccc(S(=O)(=O)n2ccc(/C=C/C(=O)NO)c2)cc1
Potency [1]: inactive

CN1C(=O)CCC1c1cccnc1 (centres undefined)
outcome [2]: inactive

N[C@H](Cc1ccc(O)c(O)c1)C(=O)O
outcome [3]: inactive

NCCC(=O)NCCc1cnc[nH]1
Potency [4]: inactive

N=C1Sc2ccccc2C2=NCCCN12
Potency [5]: inactive
Potency [6]: 7.94 µM (active)

CN1C2CC(OC(=O)C(CO)c3ccccc3)CC1C1OC12 (centres undefined)
Potency [7]: inactive
outcome [8]: inactive
activation [9]: 2.48% [at 17.1 µM]
activity change, negative = inhibition [10]: -4.32% [at 12.7 µM]
outcome [11]: inactive
activation [12]: 0.0134% [at 30.8 µM]

CCSC(N)=Nc1ccc(C(F)(F)F)cc1
outcome [13]: inactive

CCCC(=O)NCCc1c2n(c3ccc(OC)cc13)Cc1ccccc1-2
Potency [4]: 0.398 µM (active)

NCCCCNS(=O)(=O)c1cccc2c(Cl)cccc12
Potency [14]: 10 µM (active)

NC[C@@H](O)c1ccc(O)c(O)c1
outcome [2]: inactive

CC(=O)NC(c1cccs1)c1cc(Br)c2cccnc2c1O (centres undefined)
outcome [8]: inactive
activation [9]: 0% [at 17.1 µM]
outcome [11]: inactive
